PubChem BioAssay (EPA / NIEHS)
Inconclusive results are not listed. The source made the active and inactive calls. Rule for the calls: active = hit-call score of the fitted dose curve at least 0.9, where 1 is the maximum; inconclusive = response in the unintended direction; inactive = score below 0.9.

The compounds below were run against human CYP1A1, CYP1A1 (gene 1543) (UniProt P04798) (assay: NVS_ADME_hCYP1A1: NovaScreen (NVS) CYP450-related Enzyme Activity (ADME) Assay for human CYP1A1 (AID 2283100)).
human CYP1A1, CYP1A1 (gene 1543), sequence (P04798 whole entry, looked up): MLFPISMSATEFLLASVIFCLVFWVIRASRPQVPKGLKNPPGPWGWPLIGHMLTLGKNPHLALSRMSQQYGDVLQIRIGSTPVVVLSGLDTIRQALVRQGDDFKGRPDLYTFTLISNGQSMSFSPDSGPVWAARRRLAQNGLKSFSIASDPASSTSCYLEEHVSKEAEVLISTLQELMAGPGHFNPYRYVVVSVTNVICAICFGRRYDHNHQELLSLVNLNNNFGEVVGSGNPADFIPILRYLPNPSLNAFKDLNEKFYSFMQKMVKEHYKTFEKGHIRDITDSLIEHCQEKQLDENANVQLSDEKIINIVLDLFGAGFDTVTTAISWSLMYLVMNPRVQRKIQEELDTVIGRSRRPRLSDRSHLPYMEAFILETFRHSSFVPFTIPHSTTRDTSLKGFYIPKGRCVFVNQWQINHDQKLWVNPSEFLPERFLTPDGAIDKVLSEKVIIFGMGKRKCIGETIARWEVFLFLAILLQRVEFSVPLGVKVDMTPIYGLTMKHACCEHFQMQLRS
Method: NVS_ADME_hCYP1A1 is a biochemical, single-readout assay that uses extracted gene-proteins in a cell-free assay. Measurements were taken 1 hour after chemical dosing in a 96-well plate.NVS_ADME_hCYP1A1 is one of one assay component(s) measured or calculated from the NVS_ADME_hCYP1A1 assay. It is designed to make measurements of enzyme activity, a form of enzyme reporter, as detected with fluorescence intensity signals by Fluorescence technology.Data from the assay component NVS_ADME_hCYP1A1 was analyzed into 1 assay endpoint. This assay endpoint, NVS_ADME_hCYP1A1, was analyzed in the positive analysis fitting direction relative to Acetonitrile as the negative control and baseline of activity. Using a type of enzyme reporter, loss-of-signal activity can be used to understand changes in the enzymatic activity as they relate to the gene CYP1A1. Furthermore, this assay endpoint can be referred to as a primary readout, because this assay has produced multiple assay endpoints where this one serves a enzymatic activity function. To generalize the intended target to other relatable targets, this assay endpoint is annotated to the cyp intended target family, where the subfamily is xenobiotic metabolism.
Binding assays used specific radioligands (tritiated, iodinated) with non-radioactive competitive displacement ligands in agonist or antagonist protocols (as indicated) and various reference compounds and inhibitors to titrate specific binding to receptors and transporters. Most enzyme assays (CYPs, kinases, phosphatases, proteases, HDACs) used recombinant protein and specific substrates (fluorescence mostly, some colorimetric and radioactive) and inhibitors, followed by a biochemical separation of substrate and product. All assays for the biochemical HTS were initially run in duplicate at a single concentration (10 uM for CYP450 assays and 25 uM for all others). Assay-chemical combinations meeting a pre-defined threshold (e.g., 30% inhibition and other criteria defined below) were then run in singleton concentration-response format with maximum concentration of 20 uM for CYPs and 50 uM for all others. Each assay was run with positive and negative controls, and concurrent controls on every plate. The follow-up (secondary) screen tested active chemical-pairs in concentration series, as well as a few additional assays not tested in the primary screen, some selected negative inactives, and several cases re-run in the concentration series for confirmatory purposes.
For O=[N+]([O-])C(Br)(CO)CO, the AC50 was 12.7 µM (active). CC(C)(C)C(O)(CCc1ccc(Cl)cc1)Cn1cncn1 (configuration not stated) was tested, and the outcome was “inactive”. For Nc1ccc(Cc2ccc(N)cc2)cc1, the outcome was “inactive”. For COP(=S)(OC)SCN1C(=O)c2ccccc2C1=O, the AC50 was 3.41 µM (active). For Oc1ccc2ccc3cccc4ccc1c2c34, the AC50 was 2.84 µM (active). In the case of Nc1ccc(Oc2ccc(N)cc2)cc1, the outcome is reported as “inactive”. CCOC(=O)[C@]1(c2ccccc2)Oc2ccccc2[C@@H]1N was tested, and the outcome was “inactive”. In the case of CCCCCCCCn1sccc1=O, the outcome is reported as “inactive”. In the case of O=C(Nc1ccccc1)c1ccccc1I, the outcome is reported as “inactive”. For [Cl-].[Cl-].[Hg+2], the AC50 was 14.3 µM (active). With Nc1ccc(N=Nc2ccccc2)cc1 the outcome was “inactive”. In the case of Cc1cc(N=Nc2ccccc2C)ccc1N, the AC50 is reported as 5.4 µM (active).
